Experimental data as given in PubChem BioAssay (NCATS).
Results filed as inconclusive are left out. Active and inactive are the calls of the source. Unless noted, calls follow the shape of the dose curve; as a rule, active = well fitted curve in the direction sought with a large enough effect; inconclusive = small, poorly fitted or top-dose-only effect, or another doubt; inactive = no such curve, though single readings can be large; an effect the other way counts as inactive or inconclusive.

Legend:
[1] = AP1 Signaling Pathway (AID 357; active = well fitted curve in either direction with a large enough effect, not every such curve was filed as active;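 also: ME-180 reporter cells stimulated with EGF at its EC50 level; % is scaled to controls: 0 for no effect and ±100 for the full control effect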); conditions: ME-180 AP-1-bla reporter, EGF-induced, beta-lactamase ratio, 5 h; at 7.69 µM (top of the series) unless noted
Procedure, shortened: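 Cells are seeded overnight, exposed to compound titrations and an EC50 level of EGF for 5 hours at 37 °C, then loaded with CCF4 dye for 2.5 hours. Beta-lactamase activity under the AP-1 element is read as a blue/green ratio.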

[2] = molecular target: Cytochrome P450 1A2 (Homo sapiens) (UniProt P05177); experiment: p450-cyp1a2 (AID 410; calls by dose curve; also: potency is read from the fitted curve at half-maximal effect)
Sequence of Cytochrome P450 1A2 (Homo sapiens) (P05177 whole entry, looked up): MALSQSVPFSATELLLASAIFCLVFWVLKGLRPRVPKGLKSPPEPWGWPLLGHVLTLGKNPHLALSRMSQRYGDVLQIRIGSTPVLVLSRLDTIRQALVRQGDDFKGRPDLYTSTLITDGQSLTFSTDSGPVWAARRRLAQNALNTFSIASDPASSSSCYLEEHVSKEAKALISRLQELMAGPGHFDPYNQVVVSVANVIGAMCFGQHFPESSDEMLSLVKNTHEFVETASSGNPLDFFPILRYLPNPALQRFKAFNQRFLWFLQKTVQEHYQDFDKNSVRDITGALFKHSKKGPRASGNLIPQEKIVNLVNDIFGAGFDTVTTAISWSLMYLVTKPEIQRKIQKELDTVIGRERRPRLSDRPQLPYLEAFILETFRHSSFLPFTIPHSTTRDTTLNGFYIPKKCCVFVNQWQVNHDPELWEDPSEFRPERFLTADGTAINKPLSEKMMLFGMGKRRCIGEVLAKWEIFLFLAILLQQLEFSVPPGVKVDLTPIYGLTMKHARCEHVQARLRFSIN
Procedure, shortened: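 20nM CYP1A2, 100uM Luciferin-ME (=Km), 100mM KPO4; cpd 10 min RT; +NADPH regen, 60 min RT; stop/detect 20 min; luminescence. Normalized to furafylline 57 uM = full inhibition.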

[3] = NFAT Signaling Pathway (AID 444; active = well fitted curve in either direction with a large enough effect, not every such curve was filed as active;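 also: carbachol stimulus at about its EC50 of 1 µM final; % is scaled to controls: 0 for no effect and ±100 for the full control effect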); conditions: Jurkat NFAT-bla M1, carbachol, beta-lactamase ratio, 5 h; at 7.69 µM (top of the series) unless noted
Procedure, shortened: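 Jurkat cells carrying an NFAT-driven β-lactamase reporter and co-transfected muscarinic M1 receptor were treated with compound plus carbachol (1 uM final, an EC50 level) for 5 h at 37 °C. CCF4 loading followed for 1 h at RT; 460/530 nm ratio gave %activity.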

[4] = Stat Signaling Pathway (AID 446; active = well fitted curve in either direction with a large enough effect, not every such curve was filed as active;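 also: ME-180 cervical cancer cells given 40 pM IL-6 alongside compound; SIE-controlled beta-lactamase reporter measured as 460/530 nm FRET emission ratio; % is scaled to controls: 0 for no effect and ±100 for the full control effect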); conditions: ME-180 (cervical carcinoma) SIE beta-lactamase reporter, IL-6 stimulated, 5 h; at 7.69 µM (top of the series) unless noted
Procedure, shortened: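 Overnight-plated ME-180 cells bearing a STAT Inducible Element beta-lactamase reporter; 5 h co-exposure to compound and 40 pM IL-6; values normalized to 300 pM IL-6 and 125 nM JAK inhibitor controls.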

[5] = molecular target: Glucocorticoid receptor (Homo sapiens) (UniProt P04150); experiment: GR-GFP Redistribution (AID 450;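 active = compounds whose dose series gives a full or clear partial fitted curve of increased nuclear translocation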; also: potency is read from the fitted curve at half-maximal effect); conditions: U2OS GR-GFP nuclear translocation, laser cytometry, 2 h
Sequence of Glucocorticoid receptor (Homo sapiens) (P04150 whole entry, looked up, the tested form may be a part): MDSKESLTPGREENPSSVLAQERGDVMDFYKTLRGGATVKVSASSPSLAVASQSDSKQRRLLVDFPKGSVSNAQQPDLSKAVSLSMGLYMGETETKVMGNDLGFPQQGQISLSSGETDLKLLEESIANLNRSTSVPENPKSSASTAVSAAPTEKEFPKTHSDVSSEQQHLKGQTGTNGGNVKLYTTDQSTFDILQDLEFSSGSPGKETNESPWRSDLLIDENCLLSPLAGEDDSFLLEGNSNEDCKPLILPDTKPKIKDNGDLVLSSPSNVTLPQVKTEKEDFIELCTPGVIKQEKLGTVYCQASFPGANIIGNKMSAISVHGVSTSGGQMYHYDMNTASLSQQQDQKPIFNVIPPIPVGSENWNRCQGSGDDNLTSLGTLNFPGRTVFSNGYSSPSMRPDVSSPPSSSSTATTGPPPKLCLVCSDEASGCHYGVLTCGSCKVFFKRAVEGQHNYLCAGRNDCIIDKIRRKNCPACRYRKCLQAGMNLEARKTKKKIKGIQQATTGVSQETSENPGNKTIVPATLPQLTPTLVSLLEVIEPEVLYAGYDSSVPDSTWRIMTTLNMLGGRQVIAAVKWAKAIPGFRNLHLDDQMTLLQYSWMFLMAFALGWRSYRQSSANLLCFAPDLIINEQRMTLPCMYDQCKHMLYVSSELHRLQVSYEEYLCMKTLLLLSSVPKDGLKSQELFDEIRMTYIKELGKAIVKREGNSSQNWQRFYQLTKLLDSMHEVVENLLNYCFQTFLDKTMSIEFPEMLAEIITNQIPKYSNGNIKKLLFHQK

[6] = molecular target: Glucocorticoid receptor (Homo sapiens) (UniProt P04150); experiment: GR-EFC Redistribution (AID 451; calls by dose curve; also: potency is read from the fitted curve at half-maximal effect); conditions: CHO-K1 GR-EFC translocation, beta-gal luminescence, 2 h
Procedure, shortened: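 CHO-K1 cells stably expressing nuclear-localized β-gal enzyme acceptor and GR fused C-terminally to the enzyme donor fragment; ligand-driven nuclear translocation restores β-gal by complementation. Compounds titrated up to 46 uM final, 2 h at 37 °C; luminescence read.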

[7] = molecular target: Mitogen-activated protein kinase 10 (Mus musculus) (UniProt Q61831); experiment: JNK3 AlphaScreen Assay (AID 530; active = well fitted curve in either direction with a large enough effect, not every such curve was filed as active;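 also: kinase came from lysate of stimulated human HepG2 cells; signal reports phosphorylation of biotinylated GST-cJun 1-79 at Ser73 with 10 µM ATP; % is scaled to controls: 0 for no effect and ±100 for the full control effect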)
Procedure, shortened: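 Biotinylated GST-cJun(1-79) served as substrate for JNK3 in HepG2 lysates stimulated with IL-1beta and TNF-alpha. ATP was 10 uM final, pH 7.6. Ser73 phosphorylation was quantified by AlphaScreen (680 nm excitation).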

[8] = molecular target: Cytochrome P450 3A4 (Homo sapiens) (UniProt P08684); experiment: qHTS Assay for Activators of Cytochrome P450 3A4 (AID 885); also: nearly all actives have a fitted effect of over 65% in size
Sequence of Cytochrome P450 3A4 (Homo sapiens) (P08684 whole entry, looked up): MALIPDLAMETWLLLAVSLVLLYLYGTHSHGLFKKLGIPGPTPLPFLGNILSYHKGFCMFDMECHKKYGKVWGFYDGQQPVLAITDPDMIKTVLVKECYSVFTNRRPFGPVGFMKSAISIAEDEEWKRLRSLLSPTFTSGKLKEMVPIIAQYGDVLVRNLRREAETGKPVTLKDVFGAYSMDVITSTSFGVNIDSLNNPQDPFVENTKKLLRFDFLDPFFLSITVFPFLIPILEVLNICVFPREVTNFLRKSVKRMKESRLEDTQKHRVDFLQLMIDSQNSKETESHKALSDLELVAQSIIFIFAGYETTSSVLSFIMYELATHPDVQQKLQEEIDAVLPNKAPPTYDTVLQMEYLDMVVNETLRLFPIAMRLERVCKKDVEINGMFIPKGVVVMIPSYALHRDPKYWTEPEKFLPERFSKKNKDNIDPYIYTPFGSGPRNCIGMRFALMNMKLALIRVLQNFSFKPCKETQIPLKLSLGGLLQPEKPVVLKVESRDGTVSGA
Procedure, shortened: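 Using 20nM recombinant human CYP3A4 in potassium phosphate (200mM), substrate Luciferin-PPXE at 25uM, luminescent luciferin detection followed a 60-min RT NADPH reaction; data scaled to 57 uM ketoconazole.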

[9] = qHTS Assay for Lipid Storage Modulators (AID 1519; calls by dose curve); conditions: Drosophila S3 cells, BODIPY lipid droplet/cell ratio, laser cytometry, cells loaded with oleic acid; for activity change, negative = inhibition: at 57.5 µM (top of the series)
Procedure, shortened: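 Cells seeded at 5,000 per well were treated with compounds over a concentration series and loaded with oleic acid (400 uM, as added). Lipid droplet fluorescence (488 nm excitation, 500-530 nm channel) was read by laser-scanning cytometry and normalized to 20 uM Triacsin C.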

[10] = molecular target: Dual specificity protein kinase CLK4 (Homo sapiens) (UniProt Q9HAZ1); experiment: qHTS Assay for Inhibitors of CDC-like Kinase 4 (Kinase-Glo Assay) (AID 1770); also: nearly all actives have a fitted effect of over 65% in size; also: potency is read from the fitted curve at half-maximal effect
Sequence of Dual specificity protein kinase CLK4 (Homo sapiens) (Q9HAZ1 whole entry, looked up): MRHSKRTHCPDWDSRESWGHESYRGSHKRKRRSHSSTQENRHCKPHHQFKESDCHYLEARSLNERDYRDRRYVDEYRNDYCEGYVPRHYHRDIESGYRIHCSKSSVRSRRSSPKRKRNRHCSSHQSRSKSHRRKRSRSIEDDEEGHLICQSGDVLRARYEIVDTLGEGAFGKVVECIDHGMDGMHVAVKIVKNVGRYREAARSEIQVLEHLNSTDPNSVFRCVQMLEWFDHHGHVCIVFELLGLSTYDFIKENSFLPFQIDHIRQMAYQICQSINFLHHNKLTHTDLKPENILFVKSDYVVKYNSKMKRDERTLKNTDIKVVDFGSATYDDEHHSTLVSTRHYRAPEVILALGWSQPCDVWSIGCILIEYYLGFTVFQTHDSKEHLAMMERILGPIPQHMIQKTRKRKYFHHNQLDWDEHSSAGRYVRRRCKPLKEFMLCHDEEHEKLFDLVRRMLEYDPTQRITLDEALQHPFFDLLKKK
Procedure, shortened: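 Clk4 25 nM, RS peptide 100 uM, ATP 1 uM, pH 7.5 Tris, 10 mM MgCl2, 2.5 mM DTT; 4.5 h RT; ATP depletion read by Kinase-Glo luminescence.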

[11] = molecular target: Dual specificity protein kinase CLK4 (Homo sapiens) (UniProt Q9HAZ1); experiment: qHTS Assay for Inhibitors of CDC-like Kinase 4 (ADP-Glo Assay) (AID 1771); also: nearly all actives have a fitted effect of over 70% in size; also: potency is read from the fitted curve at half-maximal effect
Procedure, shortened: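 25 nM Clk4, 100 uM RS peptide, 1 uM ATP (final); 2 mM MgCl2, 0.5 mM EGTA, 2.5 mM DTT, 0.01% Triton X-100; 1 hr RT. ADP-Glo readout: ATP depletion 45 min, conversion/luciferase 30 min, luminescence.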

[12] = molecular target: Dual specificity protein kinase CLK4 (Homo sapiens) (UniProt Q9HAZ1); experiment: qHTS Assay for Inhibitors of CDC-like Kinase 4 (ADP-FP Assay) (AID 1795);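 also: recombinant human CLK4 phosphorylating RS repeat peptide at 1 µM ATP; % is scaled to controls: 0 for no effect and ±100 for the full control effect; nearly all actives have a fitted effect of over 60% in size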
Procedure, shortened: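 Kinase activity was followed as ADP output, converted from fluorescence polarization with a calibration curve. Reactions ran one hour at low ATP (1 uM) with RS peptide substrate.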

[13] = molecular target: Ubiquitin carboxyl-terminal hydrolase 1 (Homo sapiens) (UniProt O94782); experiment: Inhibitors of USP1/UAF1: Pilot qHTS (AID 504865); also: nearly all actives have a fitted effect of over 35% in size; also: potency is read from the fitted curve at half-maximal effect
Sequence of Ubiquitin carboxyl-terminal hydrolase 1 (Homo sapiens) (O94782 whole entry, looked up): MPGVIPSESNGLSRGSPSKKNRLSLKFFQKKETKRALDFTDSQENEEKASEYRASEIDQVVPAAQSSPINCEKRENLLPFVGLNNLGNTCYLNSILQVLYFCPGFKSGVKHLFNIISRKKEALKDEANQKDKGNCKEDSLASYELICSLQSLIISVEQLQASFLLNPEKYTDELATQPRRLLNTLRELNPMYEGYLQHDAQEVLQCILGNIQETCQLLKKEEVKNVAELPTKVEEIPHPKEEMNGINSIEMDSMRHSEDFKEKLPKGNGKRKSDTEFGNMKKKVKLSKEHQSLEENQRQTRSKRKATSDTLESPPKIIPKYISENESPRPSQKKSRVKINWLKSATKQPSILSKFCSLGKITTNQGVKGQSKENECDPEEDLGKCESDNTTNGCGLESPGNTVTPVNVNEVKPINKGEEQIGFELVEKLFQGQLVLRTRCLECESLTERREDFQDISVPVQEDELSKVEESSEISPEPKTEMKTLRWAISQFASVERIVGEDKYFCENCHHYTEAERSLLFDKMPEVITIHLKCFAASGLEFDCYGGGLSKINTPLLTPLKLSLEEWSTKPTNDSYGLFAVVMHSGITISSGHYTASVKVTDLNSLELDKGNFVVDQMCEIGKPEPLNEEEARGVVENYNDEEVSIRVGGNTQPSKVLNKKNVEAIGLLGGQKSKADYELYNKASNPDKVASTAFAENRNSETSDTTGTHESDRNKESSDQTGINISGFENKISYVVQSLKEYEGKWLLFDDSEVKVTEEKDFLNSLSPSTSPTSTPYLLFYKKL
Procedure, shortened: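 Enzyme-free wells gave the negative control, while test wells held 1nM USP1/UAF1 preincubated with compound for 15 min at room temperature. Ub-Rho at 150nM final started the reaction, and fluorescence at 480/540 nm was recorded kinetically.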

[14] = Primary qHTS for small molecule stabilizers of the endoplasmic reticulum resident proteome: Secreted ER Calcium Modulated Protein (SERCaMP) assay (AID 1508630); also: % is scaled to controls: 0 for no effect and ±100 for the full control effect
Procedure, shortened: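 The SH-SY5Y reporter protocol was run at 3 concentrations up to 38.3 uM (primary) or 11 concentrations (follow-up): 16 h compound, 100 nM thapsigargin for 4 h, then extracellular luciferase luminescence.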

[15] = molecular target: Lysosomal acid glucosylceramidase (Homo sapiens) (UniProt P04062); experiment: Glucocerebrosidase-p2 (AID 348; in the data active = potency below about 10 µM; also: potency is read from the fitted curve at half-maximal effect); conditions: purified GBA, blue fluorogenic substrate, 40 min
Sequence of Lysosomal acid glucosylceramidase (Homo sapiens) (P04062 whole entry, looked up): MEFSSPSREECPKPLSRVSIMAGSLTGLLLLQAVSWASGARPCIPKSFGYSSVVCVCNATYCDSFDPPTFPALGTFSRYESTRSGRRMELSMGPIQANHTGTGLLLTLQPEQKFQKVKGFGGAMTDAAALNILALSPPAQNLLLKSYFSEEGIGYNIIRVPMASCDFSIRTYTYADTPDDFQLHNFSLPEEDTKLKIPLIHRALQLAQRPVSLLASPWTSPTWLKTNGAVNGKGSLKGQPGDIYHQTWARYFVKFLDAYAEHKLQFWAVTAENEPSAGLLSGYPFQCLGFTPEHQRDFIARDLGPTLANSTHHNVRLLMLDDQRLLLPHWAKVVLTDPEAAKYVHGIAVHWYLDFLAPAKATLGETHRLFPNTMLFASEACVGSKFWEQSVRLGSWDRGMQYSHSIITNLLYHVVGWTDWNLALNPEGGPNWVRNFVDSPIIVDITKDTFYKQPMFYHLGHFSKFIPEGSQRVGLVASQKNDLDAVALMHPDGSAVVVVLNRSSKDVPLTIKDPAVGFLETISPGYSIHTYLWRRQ
Procedure, shortened: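 Normal human glucocerebrosidase (0.2 nM) with blue fluorogenic substrate (80 uM final) in citrate/phosphate pH 5.9 with 10mM sodium taurocholate, 0.01% tween-20; 40 min RT, NaOH/glycine stop; fluorescence Ex 365/Em 440; AC50 from a titration from 0.6 nM upwards.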

[16] = molecular target: 3',5'-cyclic-AMP phosphodiesterase 4B (Homo sapiens) (UniProt Q07343); experiment: qHTS Assay for Inhibitors of PDE-IV (AID 607; active = well fitted activation curve with a large enough effect in the main read-out, with a control signal flat, not every such curve was filed as active; also: % of control where 0% means no effect)
Sequence of 3',5'-cyclic-AMP phosphodiesterase 4B (Homo sapiens) (Q07343 whole entry, looked up): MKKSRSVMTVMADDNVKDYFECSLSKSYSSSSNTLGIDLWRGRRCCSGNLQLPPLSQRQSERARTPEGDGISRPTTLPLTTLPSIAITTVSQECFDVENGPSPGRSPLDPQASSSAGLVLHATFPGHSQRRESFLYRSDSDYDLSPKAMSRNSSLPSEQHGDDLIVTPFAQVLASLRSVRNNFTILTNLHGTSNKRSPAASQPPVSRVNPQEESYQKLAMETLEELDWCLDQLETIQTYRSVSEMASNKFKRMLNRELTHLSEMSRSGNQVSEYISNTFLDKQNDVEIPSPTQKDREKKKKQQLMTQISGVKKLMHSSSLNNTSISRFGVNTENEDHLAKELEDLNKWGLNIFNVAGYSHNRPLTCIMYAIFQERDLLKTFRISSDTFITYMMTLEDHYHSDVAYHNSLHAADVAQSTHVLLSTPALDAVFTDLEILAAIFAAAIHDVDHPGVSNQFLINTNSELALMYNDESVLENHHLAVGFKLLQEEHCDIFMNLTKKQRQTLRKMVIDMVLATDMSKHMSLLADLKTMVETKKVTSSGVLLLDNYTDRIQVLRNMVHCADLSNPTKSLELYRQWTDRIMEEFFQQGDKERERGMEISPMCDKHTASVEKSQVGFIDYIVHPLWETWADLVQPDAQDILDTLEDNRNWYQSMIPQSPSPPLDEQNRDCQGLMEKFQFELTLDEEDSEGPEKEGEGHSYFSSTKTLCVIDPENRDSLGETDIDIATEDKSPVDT
Procedure, shortened: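 Live HEK293 cells with a modified cyclic nucleotide-gated (CNG) channel report intracellular cAMP via membrane-potential dye fluorescence (ex 535/em 590 nm). Endogenous PDE-IV was targeted. Compounds were tested at up to 22.9 uM final; RO 20-1724 100 uM served as control.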

[17] = molecular target: Cytochrome P450 3A4 (Homo sapiens) (UniProt P08684); experiment: qHTS Assay for Inhibitors and Substrates of Cytochrome P450 3A4 (AID 884); also: potency is read from the fitted curve at half-maximal effect; nearly all actives have a fitted effect of over 50% in size
Procedure, shortened: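 Luminescent readout of luciferin produced by CYP3A4 (20 nM) dealkylation of Luciferin-PPXE, 25 uM (its KM). NADPH-driven reaction ran 60 min at RT after 10 min compound preincubation; data scaled to 57 uM ketoconazole as 100% inhibition.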

[18] = molecular target: Cytochrome P450 2C19 (Homo sapiens) (UniProt P33261); experiment: qHTS Assay for Inhibitors and Substrates of Cytochrome P450 2C19 (AID 899); also: % is scaled to controls: 0 for no effect and ±100 for the full control effect; nearly all actives have a fitted effect of over 60% in size
Sequence of Cytochrome P450 2C19 (Homo sapiens) (P33261 whole entry, looked up): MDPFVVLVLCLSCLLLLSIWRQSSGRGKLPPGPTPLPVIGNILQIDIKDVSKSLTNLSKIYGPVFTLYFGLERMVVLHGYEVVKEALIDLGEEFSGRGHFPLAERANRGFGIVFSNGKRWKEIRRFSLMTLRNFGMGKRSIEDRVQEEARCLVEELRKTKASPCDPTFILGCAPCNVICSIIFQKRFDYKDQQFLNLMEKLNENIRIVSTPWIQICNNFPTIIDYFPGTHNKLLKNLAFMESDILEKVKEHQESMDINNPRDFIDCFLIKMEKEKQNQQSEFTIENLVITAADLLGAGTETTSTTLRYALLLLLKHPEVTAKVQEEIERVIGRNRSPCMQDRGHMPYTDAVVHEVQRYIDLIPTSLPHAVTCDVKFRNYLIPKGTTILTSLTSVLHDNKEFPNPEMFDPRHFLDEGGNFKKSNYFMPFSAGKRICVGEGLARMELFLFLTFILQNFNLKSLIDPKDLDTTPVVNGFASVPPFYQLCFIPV
Procedure, shortened: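 In 50mM KPO4, the reaction held 5nM enzyme and KM-level (10uM) Luciferin-H EGE; it ran 60 min at 37C after NADPH regeneration and a 10 min compound preincubation. Luminescence values were scaled to 57uM ketoconazole as complete inhibition.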

[19] = measured here: cell count channel max response
[20] = measured here: lipid channel max response

CCNc1ncc2nc(-c3cn(C)c4ccccc34)c(=O)n(C)c2n1
inactive: activity change, negative = inhibition [1] -15.1% | activity change, negative = inhibition [3] 2.68% | activity, negative = inhibition [4] -2.13% | Potency [5] > 9.22 µM | Potency [6] > 46 µM | outcome [7] | Potency [8] | activity change, negative = inhibition [9] 8.66% | Potency [10] | Potency [11] | Potency [12] | Potency [13] | Potency [14]
19.5%: max response [9, 19]
active: Potency [2] 0.1 µM
27.7%: max response [9, 20]

Cc1cccc(CNc2cc(-c3c(C)noc3C)ncn2)c1
14.9%: max response [9, 19]
active: Potency [2] 1 µM | Potency [17] 5.01 µM | Potency [10] 15.8 µM | Potency [11] 15.8 µM
inactive: Potency [15] > 11.4 µM | activity change, negative = inhibition [1] -5.03% | activity change, negative = inhibition [3] -10.8% | activity, negative = inhibition [4] -4.88% | Potency [5] > 46 µM | outcome [7] | Potency [16] | Potency [8] | activity change, negative = inhibition [9] 8.24% | Potency [13] | Potency [14]
22%: max response [9, 20]

Clc1ccccc1-c1nccc(NCc2cccs2)n1
18.5%: max response [9, 20]
active: Potency [13] 28.2 µM
8.1%: max response [9, 19]
inactive: activity change, negative = inhibition [1] 15.2% | activity change, negative = inhibition [3] 0.38% | activity, negative = inhibition [4] 1.89% | Potency [5] > 46 µM | Potency [6] > 46 µM | outcome [7] | activity change, negative = inhibition [9] 7.3% | Potency [10] | Potency [11] | Potency [12] | Potency [14]

O=c1c(-c2cccs2)nc2cnc(N3CCOCC3)nc2n1Cc1cccs1
inactive: Potency [15] > 11.4 µM | activity change, negative = inhibition [1] 15.1% | activity change, negative = inhibition [3] -8.44% | Potency [5] > 9.22 µM | Potency [6] > 46 µM | outcome [7] | Potency [16] | Potency [8] | activity change, negative = inhibition [9] -15.7% | Potency [10] | Potency [11] | Potency [13] | Potency [14]
0.532%: max response [9, 20]
active: Potency [2] 15.8 µM
22.5%: max response [9, 19]

CN1CCN(c2ncc3ncc(=O)n(CCC#N)c3n2)CC1
10.7%: max response [9, 20]
active: Potency [2] 31.6 µM
9.3%: max response [9, 19]
inactive: Potency [15] > 11.4 µM | activity change, negative = inhibition [1] -10.2% | activity change, negative = inhibition [3] -4.67% | activity, negative = inhibition [4] -3.39% | Potency [5] > 9.22 µM | Potency [6] > 46 µM | outcome [7] | Potency [16] | Potency [18] | activity change, negative = inhibition [9] 6.98% | Potency [10] | Potency [12] | Potency [13] | Potency [14]

Cn1c(=O)c(-c2ccccc2)nc2cncnc21
16.6%: max response [9, 20]
inactive: Potency [15] > 11.4 µM | activity change, negative = inhibition [1] -7.79% | activity change, negative = inhibition [3] -9.84% | activity, negative = inhibition [4] -4.68% | Potency [5] > 9.22 µM | Potency [6] > 46 µM | outcome [7] | Potency [16] | Potency [8] | activity change, negative = inhibition [9] 6.1% | Potency [10] | Potency [12] | Potency [13] | Potency [14]
8.5%: max response [9, 19]
active: Potency [2] 0.631 µM
